# Compounds without any hit were thinned out: in the full panel of roughly 79,000, 15% have a hit. Values without a mark were called inactive. Calls of active or inactive are those of the source. No stated cut-off is given here; in the data, active means growth inhibition above about 70%; inactive means the rest.
# Columns and labels:
# [1] = NCI Yeast Anticancer Drug Screen. Data for the rad52 strain (AID 147);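 further: 0% = growth of vehicle-treated control cultures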; conditions: S. cerevisiae rad52 mutant growth inhibition, stronger effect = higher value
# Method in brief: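 Measured: yeast growth inhibition. System: strain with a defined DNA damage repair alteration. Reference: vehicle-treated control cultures.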
# [2] = NCI Yeast Anticancer Drug Screen. Data for the wt1 strain (AID 149);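 further: 0% = growth of vehicle-treated wt1 cultures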; conditions: S. cerevisiae wt1 strain (SPY 50644) growth inhibition, stronger effect = higher value
# Method in brief: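 Using yeast strain wt1, compound-induced growth inhibition was determined against vehicle-treated cultures.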
# [3] = NCI Yeast Anticancer Drug Screen. Data for the rad50EPP+ strain (AID 151);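 further: 0% = growth of vehicle-treated control cultures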; conditions: S. cerevisiae rad50 mutant strain, stronger effect = higher value
# Method in brief: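 One strain with a rad50 alteration (rad50EPP+) was compound-treated, its growth then compared to that of vehicle controls.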
# [4] = NCI Yeast Anticancer Drug Screen. Data for the rad50 strain (AID 155);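 further: 0% = growth of vehicle-only cultures of the same strain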; conditions: S. cerevisiae rad50 strain growth inhibition, stronger effect = higher value
# Method in brief: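 Relative growth inhibition (compound vs vehicle) was measured in yeast with a defined repair-gene alteration.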
# [5] = NCI Yeast Anticancer Drug Screen. Data for the mec2-1 strain (AID 157); conditions: S. cerevisiae mec2-1 strain, stronger effect = higher value
# Method in brief: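 Test agents were screened against the mec2-1 yeast strain, with defined DNA repair or cell cycle alteration. Growth was scored as inhibition against vehicle-only controls.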
# [6] = NCI Yeast Anticancer Drug Screen. Data for the rad14 strain (AID 159);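 further: 0% = growth of vehicle-treated control cultures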; conditions: S. cerevisiae rad14 strain growth inhibition, stronger effect = higher value
# Method in brief: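 Screen for anticancer potential: a yeast strain altered in DNA damage repair is grown with compound, and reduced growth is quantified against vehicle controls.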
# [7] = NCI Yeast Anticancer Drug Screen. Data for the sgs1 mgt1 strain (AID 161);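 further: 0% = growth of cultures given vehicle only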; conditions: S. cerevisiae sgs1 mgt1 strain, stronger effect = higher value
# Method in brief: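 Genetically altered yeast, compound exposure, growth inhibition relative to vehicle.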
# [8] = NCI Yeast Anticancer Drug Screen. Data for the CLN2oe strain (AID 163);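 further: 0% = growth of vehicle-only control cultures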; conditions: S. cerevisiae CLN2oe strain, stronger effect = higher value
# Method in brief: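 Here, growth inhibition in a cell-cycle-altered yeast strain after compound exposure was quantified against vehicle control growth.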
# [9] = NCI Yeast Anticancer Drug Screen. Data for the cln2 rad14 strain (AID 165);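 further: 0% = growth equal to vehicle treated cultures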; conditions: S. cerevisiae cln2 rad14 strain, stronger effect = higher value
# Method in brief: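 Growth of compound-exposed yeast (cln2 rad14 genotype) measured and expressed as inhibition relative to vehicle.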
# [10] = NCI Yeast Anticancer Drug Screen. Data for the bub3 strain (AID 167); conditions: S. cerevisiae bub3 mutant strain, stronger effect = higher value
# Method in brief: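 Screening used yeast with an engineered genetic alteration affecting cell cycle control. Compound-exposed cultures were compared with vehicle cultures, and reduced growth was taken as inhibition.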
# [11] = NCI Yeast Anticancer Drug Screen. Data for the wt2 strain (AID 169);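 further: 0% = growth of vehicle-treated yeast cultures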; conditions: S. cerevisiae wt2 strain growth inhibition, stronger effect = higher value
# Method in brief: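 Genetically defined yeast strains from a DNA-repair/cell-cycle panel were used. Compound-exposed yeast growth was measured, and the inhibition was calculated relative to vehicle treatment.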
# [12] = NCI Yeast Anticancer Drug Screen. Data for the mlh1 strain (AID 171);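 further: 0% = growth of vehicle-treated control cultures of the same strain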; conditions: S. cerevisiae mlh1 strain growth inhibition, stronger effect = higher value
# Method in brief: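 Here the genetically defined yeast mutant is grown with each compound, and the extent to which its growth falls below that of vehicle-exposed cells is reported.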
# [13] = NCI Yeast Anticancer Drug Screen. Data for the sgs1 strain (AID 173);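 further: 0% = growth of vehicle-only control cultures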; conditions: S. cerevisiae sgs1 mutant, stronger effect = higher value
# Method in brief: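 Relative growth inhibition, referenced to vehicle, was determined in a yeast strain with a defined alteration affecting DNA damage repair or cell cycle control after compound exposure.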
# [14] = NCI Yeast Anticancer Drug Screen. Data for the mlh1 rad18 strain (AID 175); conditions: S. cerevisiae mlh1 rad18 strain growth inhibition, stronger effect = higher value
# Method in brief: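 In this whole-cell yeast screen, a strain with altered DNA damage repair is challenged with compound, and its growth is measured against matched vehicle-treated controls.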
# [15] = NCI Yeast Anticancer Drug Screen. Data for the rad18 strain (AID 177); conditions: S. cerevisiae rad18 mutant growth inhibition, stronger effect = higher value
# Method in brief: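 Screen uses a yeast strain with a defined lesion in DNA damage repair; compound effect is read as loss of growth compared to untreated vehicle cultures.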
# [16] = at 5.0 µM (retest, dose inferred, filed as 0.5)
# [17] = at 50.0 µM (retest, dose inferred, filed as 5.0)
compound,measurement,setting,value
CC(=O)OCC1OC(O[C@H]2C=C[C@@H](C(=O)OCc3ccccc3)n3c(=O)n(-c4ccccc4)c(=O)n32)C(OC(C)=O)C(OC(C)=O)C1OC(C)=O (stereo partly drawn),growth inhibition,[1]; at 1.2 µM,22%
same,growth inhibition,[1]; at 3.7 µM,24%
same,growth inhibition,[1]; at 11.0 µM,14%
same,growth inhibition,[1]; at 33.0 µM,63%
same,growth inhibition,[1]; at 100.0 µM,77% (active)
same,growth inhibition,[2]; at 1.2 µM,-11%
same,growth inhibition,[2]; at 3.7 µM,2%
same,growth inhibition,[2]; at 11.0 µM,-3%
same,growth inhibition,[2]; at 33.0 µM,21%
same,growth inhibition,[2]; at 100.0 µM,29%
same,growth inhibition,[3]; at 1.2 µM,-9%
same,growth inhibition,[3]; at 3.7 µM,3%
same,growth inhibition,[3]; at 11.0 µM,2%
same,growth inhibition,[3]; at 33.0 µM,16%
same,growth inhibition,[3]; at 100.0 µM,18%
same,growth inhibition,[4]; at 1.2 µM,-14%
same,growth inhibition,[4]; at 3.7 µM,10%
same,growth inhibition,[4]; [16],39%
same,growth inhibition,[4]; at 11.0 µM,0%
same,growth inhibition,[4]; at 33.0 µM,50%
same,growth inhibition,[4]; [17],72% (active)
same,growth inhibition,[4]; at 50.0 µM,59%
same,growth inhibition,[4]; at 100.0 µM,67%
same,growth inhibition,[5]; at 1.2 µM,2%
same,growth inhibition,[5]; at 3.7 µM,9%
same,growth inhibition,[5]; [16],23%
same,growth inhibition,[5]; at 11.0 µM,-8%
same,growth inhibition,[5]; at 33.0 µM,36%
same,growth inhibition,[5]; [17],71% (active)
same,growth inhibition,[5]; at 50.0 µM,57%
same,growth inhibition,[5]; at 100.0 µM,59%
same,growth inhibition,[6]; at 1.2 µM,-15%
same,growth inhibition,[6]; at 3.7 µM,8%
same,growth inhibition,[6]; at 11.0 µM,-8%
same,growth inhibition,[6]; at 33.0 µM,8%
same,growth inhibition,[6]; at 100.0 µM,20%
same,growth inhibition,[7]; [16],29%
same,growth inhibition,[7]; [17],78% (active)
same,growth inhibition,[7]; at 50.0 µM,71% (active)
same,growth inhibition,[8]; at 1.2 µM,10%
same,growth inhibition,[8]; at 3.7 µM,22%
same,growth inhibition,[8]; at 11.0 µM,24%
same,growth inhibition,[8]; at 33.0 µM,58%
same,growth inhibition,[8]; at 100.0 µM,82% (active)
same,growth inhibition,[9]; [16],13%
same,growth inhibition,[9]; [17],33%
same,growth inhibition,[9]; at 50.0 µM,53.6%
same,growth inhibition,[10]; at 1.2 µM,-30%
same,growth inhibition,[10]; at 3.7 µM,-18%
same,growth inhibition,[10]; [16],28%
same,growth inhibition,[10]; at 11.0 µM,-27%
same,growth inhibition,[10]; at 33.0 µM,24%
same,growth inhibition,[10]; [17],80% (active)
same,growth inhibition,[10]; at 50.0 µM,75.1% (active)
same,growth inhibition,[10]; at 100.0 µM,76% (active)
same,growth inhibition,[11]; at 1.2 µM,-36%
same,growth inhibition,[11]; at 3.7 µM,-18%
same,growth inhibition,[11]; at 11.0 µM,19%
same,growth inhibition,[11]; at 33.0 µM,98% (active)
same,growth inhibition,[11]; at 100.0 µM,97% (active)
same,growth inhibition,[12]; at 1.2 µM,-17%
same,growth inhibition,[12]; at 3.7 µM,-2%
same,growth inhibition,[12]; at 11.0 µM,-23%
same,growth inhibition,[12]; at 33.0 µM,39%
same,growth inhibition,[12]; at 100.0 µM,70% (active)
same,growth inhibition,[13]; at 1.2 µM,-9%
same,growth inhibition,[13]; at 3.7 µM,-15%
same,growth inhibition,[13]; at 11.0 µM,-8%
same,growth inhibition,[13]; at 33.0 µM,50%
same,growth inhibition,[13]; at 100.0 µM,77% (active)
same,growth inhibition,[14]; [16],70% (active)
same,growth inhibition,[14]; [17],93% (active)
same,growth inhibition,[14]; at 50.0 µM,28.9%
same,growth inhibition,[15]; at 1.2 µM,-6%
same,growth inhibition,[15]; at 3.7 µM,3%
same,growth inhibition,[15]; at 11.0 µM,7%
same,growth inhibition,[15]; at 33.0 µM,59%
same,growth inhibition,[15]; at 100.0 µM,76% (active)

# Reference: PubChem BioAssay (NCI)
